# FLuc counter = inhibits or activates purified firefly luciferase, miR-21 counter-screen | P08659 | purified FLuc, Km substrates, luminescence inhibition | Potency, µM (top dose mostly 57.5 µM), for the others: at the top dose activity change, negative = inhibition, actives largely listed as inhibitors | actives 6.9% (n = 360,000) | AID 588342;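 also: plate controls were vehicle for no effect and reference inhibitor for full effect; nearly all actives have a fitted effect of over 55% in size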
# Target sequence (P08659 whole entry, looked up): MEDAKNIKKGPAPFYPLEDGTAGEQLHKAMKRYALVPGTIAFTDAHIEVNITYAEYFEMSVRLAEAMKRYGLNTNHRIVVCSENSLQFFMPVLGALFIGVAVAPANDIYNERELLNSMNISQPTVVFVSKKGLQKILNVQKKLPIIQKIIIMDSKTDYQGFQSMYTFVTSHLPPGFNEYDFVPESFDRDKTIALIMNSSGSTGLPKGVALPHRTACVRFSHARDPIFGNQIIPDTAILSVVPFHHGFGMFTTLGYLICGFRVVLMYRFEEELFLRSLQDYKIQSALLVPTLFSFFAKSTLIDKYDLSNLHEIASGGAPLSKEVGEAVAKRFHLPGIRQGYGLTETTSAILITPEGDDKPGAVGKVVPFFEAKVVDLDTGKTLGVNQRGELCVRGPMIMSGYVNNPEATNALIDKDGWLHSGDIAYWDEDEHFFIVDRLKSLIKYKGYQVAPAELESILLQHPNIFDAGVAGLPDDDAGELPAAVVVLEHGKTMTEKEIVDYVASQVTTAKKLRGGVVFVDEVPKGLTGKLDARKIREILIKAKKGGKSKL
#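 Purified P. pyralis luciferase (10nM final) with 10uM D-luciferin and 10uM ATP (Km levels) in 50mM Tris acetate pH 7.5, 10mM Mg acetate, 0.01% Tween-20, 0.05% BSA; qHTS 6-point titration, ~60 µM downward; luminescence read.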
# SMN2 splice enh = increases expression of the SMN2 splice variant; HEK293 SMN2-luciferase splicing reporter, luminescence, 30-36 h; Potency, µM (series often up to 46.1 µM), for the others: at the top dose activity change, positive = activation, hits mostly activators; actives 2.8% (n = 210,000); AID 1458; also: % of control where 0% means no effect; nearly all actives have a fitted effect of over 55% in size
#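 HEK293 cells carry an SMN2 […]–luciferase reporter in which exon 7 inclusion puts luciferase in frame. Cells were plated 10-12 h before compound addition, then incubated 30-36 h at 37C. ONE-Glo luminescence was read; sodium butyrate at 4.5 mM final served as control.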
# NPC1 promoter act = activates the NPC1 promoter | Huh7 NPC1 promoter luciferase reporter, 24 h | Potency, µM (titrated, usually from 9.22 µM), inactives show at the top dose activation, most hits filed as activators | actives 2.4% (n = 320,000) | AID 485313; also: % of control where 0% means no effect; nearly all actives have a fitted effect of over 60% in size
#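 Stably transfected Huh7 (NPC1 promoter→luciferase), 1500 cells/well in Opti-MEM + 10% FBS, 2 h settle, then compound 24 h at 37 °C. Luminescence after 10 min with Amplite reagent.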
# ELG1 repair inh = blocks ELG1-dependent DNA repair in HEK293T cells | AID 504467 | Potency, µM (highest dose often 46.1 µM), for the others: top-dose activity change, negative = inhibition, usual class: inhibitors | HEK293T ELG1-luciferase reporter, luminescence, 16 h; DNA damage induced by 5-fluorouridine | actives 2.3% (n = 330,000); also: % is scaled to controls: 0 for no effect and ±100 for the full control effect; nearly all actives have a fitted effect of over 55% in size
#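 5-Fluorouridine DNA damage + compound/DMSO, 2,000 cells/well, 16 h, 37 °C/5% CO2. ONE-Glo, 30 min RT, luminescence. Readout = decrease in reporter signal.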
# ELG1 genotoxic = genotoxicity induction in ELG1-luciferase HEK293T cells | HEK293T ELG1-luciferase reporter, luminescence, 16 h | Potency, µM (top dose mostly 46 µM), inactives show top-dose activity change, positive = activation, usual class: activators | actives 1.3% (n = 330,000); also: % of control where 0% means no effect; nearly all actives have a fitted effect of over 60% in size
#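 Screening used a luciferase reporter fused to human ELG1 in HEK293T cells. Luminescence was read on a CCD plate imager after 16 hr exposure and 30 min ONE-Glo incubation.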
# Rab9 promoter act = activators of Rab9 promoter. Huh7 Rab9 promoter-luciferase reporter, luminescence, 24 h. Potency, µM (titrated, usually from 9.22 µM), for the others: at the top dose activation, negative = inhibition, usual class: activators. actives 2.8% (n = 320,000); also: % of control where 0% means no effect; nearly all actives have a fitted effect of over 60% in size
#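 Huh7 reporter line, Rab9 promoter upstream of luciferase. Compound exposure 24 h at 37 °C in reduced-serum medium with 10% FBS. Read-out: luminescence.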
# * = called active by the depositor; ? = inconclusive; · = no result given; [ ] = dose if it differs, or a comment. In the library only some 9.3% were active in any assay of this set; here they are far more common. Calls follow the shape of the dose curve; as a rule, active = well fitted curve in the direction sought with a large enough effect; inconclusive = small, poorly fitted or top-dose-only effect, or another doubt; inactive = no such curve, though single readings can be large; an effect the other way counts as inactive or inconclusive. Potency is read from the fitted curve at half-maximal effect.
SMILES,FLuc counter,SMN2 splice enh,NPC1 promoter act,ELG1 repair inh,ELG1 genotoxic,Rab9 promoter act
COc1ccccc1C(=O)Nc1ccc(C(=O)Nc2ccccc2C(=O)O)cc1,0%,·,2%,18%,-8%,4%
Cc1cc(C(=O)CSc2nc3ccc(Cl)cc3[nH]2)c(C)n1C,-17%,19%,-2%,-9%,0%,1%
COc1ccc(CNC(=O)Cc2ccc(NC(=O)C3=C(C)OCCS3)cc2)cc1,1.2µM*,·,24%,?,16µM*,?
CCCC(=O)NCc1ccc2c(c1)cc(C)n2C,-8%,-1%,0%,18%,6%,6%
CCOc1ccc(Nc2nc(-c3cccc(Cl)c3)c3c(n2)-c2ccccc2OC3)cc1,12µM*,·,·,·,·,·
Clc1ccc(-c2csc(N3CCC(c4ccccc4)C3)n2)cc1 (centres undefined),2.7µM*,2%,3.5µM*,?,?,3.5µM*
Oc1cccc(-c2nc3ccc4ccccc4c3c3c2CCC3)c1,6µM*,?,?,?,18%,?
CCN(C(=O)N1CCOCC1)c1ccccc1,-1%,·,-2%,-2%,1%,3%
CCCCC(CC)Cn1c(N)c(C#N)c2nc3ccccc3nc21 (centres undefined),1%,2%,-1%,8%,1%,-1%
CCC(C)Oc1ccc(C(=O)Nc2ccc(CN3CCOCC3)cc2)cc1 (centres undefined),15µM*,·,-5%,?,-2%,-10%
O=C(Nc1nnc(-c2ccc(Br)cc2)o1)c1cccc(N2C(=O)CCC2=O)c1,12µM*,·,1%,20%,2%,0%
O=C(N/N=C1\CC(c2ccccc2)Oc2ccccc21)c1cccnc1 (centres undefined),-14%,-19%,7%,?,6%,1%
C/C(=N\NC(=O)c1c[nH]c2ccccc12)c1ccccn1,11µM*,24%,2.5µM*,?,?,?
CCC(C)C(=O)OC1C2CC3=C4CC(=O)OC(c5ccoc5)[C@]4(C)CCC3[C@@](C)(C2=O)C(CC(=O)OC)C1(C)C (some centres undefined),·,-22%,·,·,·,·
Cc1ccc(NC(=O)CSc2n[nH]c(-c3ccco3)n2)cc1,-19%,·,4%,?,?,?
CC(C(=O)Nc1ccc(N(C)C)cc1)N1C(=O)c2ccccc2S1(=O)=O (centres undefined),-20%,·,2%,22%,7%,2%
Cc1ccc(NC(=O)c2ccc3nc[nH]c3c2)cc1C,9.5µM*,11µM*,2.8µM*,?,?,1.8µM*
CN(C(=O)CCOc1ccccc1)c1c(N)n(Cc2ccccc2)c(=O)[nH]c1=O,5%,·,-1%,8%,7%,-1%
Cc1ccccc1C(=O)Oc1ccc(-c2csnn2)cc1,12µM*,·,0%,?,?,-1%
COc1ccccc1Oc1ccc2c(c1)C(=O)N(c1ccccc1)C2=O,9.5µM*,-15%,-6%,-1%,-1%,1%
COc1ccccc1C(=O)n1nc(-c2ccccc2)nc1NCc1ccco1,2%,13µM*,17%,1%,13%,2%
COCCn1c(C)cc(C(=O)COC(=O)CCc2ccc(S(=O)(=O)N3CCOCC3)cc2)c1C,15µM*,-1%,3%,5%,-1%,7%
Cc1cc(C)nc(SCNC(=O)c2ccccc2)n1,5%,15%,-2%,13%,-2%,-3%
O=C(NC(=S)NCCC1=CCCCC1)c1cccnc1,1%,·,-4%,-15%,3%,3%
N#C/C(=C\c1ccc([N+](=O)[O-])cc1)c1ccccn1,?,·,1.6µM*,?,?,?
SMILES,FLuc counter,SMN2 splice enh,NPC1 promoter act,ELG1 repair inh,ELG1 genotoxic,Rab9 promoter act
CCOc1ccc(C(=O)N/N=C(\c2ccccc2)c2ccccn2)cc1,19µM*,-63%,-22%,?,6%,-19%
Cn1nnnc1SCc1csc(Nc2ccccc2)n1,?,1%,?,?,?,4µM*
Cc1cc(C(=O)Nc2ccc(OCc3ccccc3)cc2)c(C)o1,17µM*,?,?,?,?,?
CCN1CCN(CCC(=O)Nc2ccccc2OC)CC1,1%,-8%,-1%,10%,2%,1%
Cc1ccc(NC(=O)c2cc(C)n(-c3cccc(C)c3)c2C)cc1,1.5µM*,27%,15%,?,?,?
C=C(C)C1CC=C(C(=O)O)CC1 (centres undefined),·,12%,0%[46.1 µM],·,·,9%[46.1 µM]
CCN1CCN(c2ccc(Cl)cc2NC(=O)c2ccc(-n3nc(C)cc3C)cc2)CC1,-1%,·,-3%,15µM*,-10%,-3%
COc1ccc(/C=N/NC(=O)c2[nH]c(C)c(C(=O)N/N=C/c3ccc(OC)cc3)c2C)cc1,?,-23%,-4%,21µM*,-8%,-3%
Cc1csc2ncc(C(=O)Nc3cccc(C(F)(F)F)c3)c(=O)n12,1%,?,22%,?,?,29%
COCCn1c(=O)[nH]c2cc(C(=O)NCCN3CCN(c4ccc(OC)cc4)CC3)ccc2c1=O,-7%,-58%,0%,9.2µM*,-9%,-2%
COC(=O)c1c(N)n(-c2ccc(OC)c(Cl)c2)c2nc3ccccc3nc12,-1%,6%,·,·,·,·
C/C(=N\NC(=O)c1cc(Br)ccc1O)c1cccc(NC(=O)c2ccccc2F)c1,?,·,-1%,?,10%,-5%
O=C(Nc1ccc(Cc2ccncc2)cc1)C1CC1,-9%,-9%,-4%,-12%,4%,1%
COc1ccc(C(=O)CSc2nccn2C)cc1,17µM*,·,2.8µM*,?,23µM*,3.5µM*
COc1ccc(OC)c(S(=O)(=O)Nc2ccc(O)c3ccccc23)c1,-6%,-118%,-1%,10µM*,-43%,-13%
N#C/C(=C(/O)CCl)c1nc(-c2ccccc2)cs1,?,·,2%,?,14%,17%

# Source: PubChem
